In the library only some 3.6% were active in any assay of this set; here they are far more common.
TRHR agonist: agonists of human TRH receptor | P34981 | TRHR cells, calcium flux fluo-8, FDSS agonist mode | activation, % at 2 µM | 0.18% of 360,000 active | AID 493084; note: 0% is about no effect
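Read-out: compound-evoked intracellular calcium rise in TRHR cells, fluo-8 dye, kinetic FDSS fluorescence at 1 s/cycle following a 10-cycle baseline. Cells cultured overnight before dye loading (30 min–1.5 h, RT).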
D1 agonist: agonists of human D1 dopamine receptor. P21728. activation, % at 2 µM. 1% of 360,000 active. HEK293 T-REx D1 cells, calcium flux, agonist mode; note: 0% is about no effect
Target sequence (P21728 whole entry, looked up): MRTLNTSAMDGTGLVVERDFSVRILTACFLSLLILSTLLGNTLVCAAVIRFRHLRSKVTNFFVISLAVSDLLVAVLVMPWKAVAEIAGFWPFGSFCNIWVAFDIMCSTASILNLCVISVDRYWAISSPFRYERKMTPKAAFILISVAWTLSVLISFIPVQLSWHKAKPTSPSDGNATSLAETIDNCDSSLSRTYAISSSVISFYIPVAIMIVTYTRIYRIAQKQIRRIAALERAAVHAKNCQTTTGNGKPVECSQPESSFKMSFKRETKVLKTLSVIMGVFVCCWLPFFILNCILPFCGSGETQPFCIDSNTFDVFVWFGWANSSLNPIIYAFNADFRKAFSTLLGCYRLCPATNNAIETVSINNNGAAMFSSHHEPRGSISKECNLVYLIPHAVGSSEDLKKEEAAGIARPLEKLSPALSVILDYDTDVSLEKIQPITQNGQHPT
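Tetracycline-induced HEK293 TREx D1 cells, force-coupled to calcium signalling, were dye-loaded with a no-wash calcium kit. Compound was pin-added after a 10 s baseline. Fluorescence was read kinetically at 1 cycle/s for 180 s, with calcium rises flagged as agonism.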
D1 antagonist: antagonists of human D1 dopamine receptor. P21728. HEK293 TREx D1 cells, calcium flux, dopamine EC80; stronger effect = lower value. activity change, negative = inhibition, % at 10 µM. 3.2% of 360,000 active. AID 504652; in the data active = activity change below about -30%; note: % is set by controls: 0 for no effect and ±100 for the full control effect
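Tetracycline-induced HEK293 Trex D1 cells, force-coupled to calcium, dye-loaded; compounds added and read 180 s, then EC80 dopamine added and calcium flux tracked kinetically another 180 s.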
LDHA inh: blocks human lactate dehydrogenase A | P00338 | purified LDHA, NADH/diaphorase-resazurin fluorescence; stronger effect = lower value | activity change, % (values are at about 110 or 230 µM) | 0.15% of 480,000 active; in the data active = activity change below about -30%;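 note: plate controls were DMSO wells for no effect and wells without enzyme for full effect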
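Human LDH5 (2 nM) was incubated with 0.06 mM NADH and 0.2 mM pyruvate for 5 min at room temperature in Tris pH 7.4. Remaining NADH was coupled through diaphorase/resazurin, and resorufin fluorescence was read at 0 and 20 min.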
D1 potentiator: enhances dopamine response at the human D1 receptor | 0.036% of 360,000 active | potentiation, % at 10 µM | AID 504651 | P21728 | HEK293 TREx D1 cells, calcium flux, dopamine EC20 potentiation; in the data active = potentiation above about 30%; note: 0% is about no effect
TRHR enhancer: allosteric enhancers of human TRH receptor; enhancement, % at 2 µM; 0.66% of 360,000 active; TRHR cells, fluo-8 calcium fluorescence, EC20 TRH enhancement; in the data active = enhancement above about 30%; note: 0% is about no effect
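TRHR-expressing cells loaded with fluo-8 calcium dye were read kinetically (ex 480/em 530) during compound addition, then stimulated with an EC20 of TRH (10 nM final). Enhancement of the Gq-mediated intracellular calcium response was scored.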
* = called active by the depositor; nt = not tested or not shown; ! = not confirmed by another sample. Cut-off read from the data, not from the text of the source, unless noted: active = activation above about 30%; inactive = the rest.

SMILES	TRHR agonist	D1 agonist	D1 antagonist	LDHA inh	D1 potentiator	TRHR enhancer
N#CCC(=O)Nc1ccc(Oc2ccccc2)cc1	nt	nt	nt	9	nt	nt
O=C(Cc1ccc([N+](=O)[O-])cc1)N1CCN(c2ccc([N+](=O)[O-])cc2)CC1	0	3	7	-1	-8	-7
COc1cccc(CNC(=O)CC(c2ccc(C)cc2)N2Cc3ccccc3C2=O)c1 (stereo unspecified)	-1	-1	-32*	-1	-2	-2
CCCCn1c(-c2ccc(F)c(F)c2)nc2cc3[nH]c(=O)c(C(C)C)nc3cc21	0	0	-1	28	-13	2
COc1ccc(/C=C(/C#N)c2ccc(C(F)(F)F)cn2)cc1O	nt	nt	nt	-4	nt	nt
CCS(=O)(=O)N1CCC(NC(=O)c2ccccc2C(=O)c2ccc(Cl)cc2)CC1	nt	nt	nt	-31*	nt	nt
Oc1ccc(Br)cc1C1C=C(c2ccc3c(c2)OCO3)NC(c2c(F)cccc2Cl)N1 (stereo unspecified)	1	19	-56*	-1	-4	-2
Cn1c(Cc2ccc(Cl)cc2)nnc1SCC(=O)NC1CC1	0	1	33	-2	-3	-4
CC(C)CNS(=O)(=O)c1ccc(CCC(=O)N2CCN(c3ccc(F)cc3)CC2)cc1	0	3	-32*	-4	-8	-2
C=CCNC(=S)NNC(=O)c1ccccc1	0	6	11	-17	-3	39*
CN(Cc1ccccc1)C(=O)CSc1nnc(-c2cccc(Cl)c2)o1	-1	56*	-54*	2	4	0
CCOc1ccc(C(=O)NCc2ccc3c(c2)CCN3C(=O)c2ccc(C)cc2)cc1OCC	0	5	-66*	-5	-6	-7
O=C(c1cc2c(=O)n3ccccc3nc2s1)N1CCN(Cc2ccc3c(c2)OCO3)CC1	0	0	-31*	2	-1	-3
CCOC(=O)C1CCCN(c2c(NCCCN(CC)c3cccc(C)c3)c(=O)c2=O)C1 (stereo unspecified)	0	1	-16	10	-11	76*
COc1ccccc1Nc1nc(N)c(C(=O)c2c(C)cc(C)cc2C)s1	nt	nt	nt	1	nt	nt
O=C(NN=Cc1c(O)ccc2ccccc12)c1ccc2c(c1)OCO2	nt	nt	nt	2	nt	nt
N#C/C(=C\c1ccc(-c2ccc(C(=O)O)cc2)o1)c1nc2ccccc2[nH]1	31*!	43*	3	-4	-2	4
CC1CC(C)(C)Nc2ccc(N=O)cc21 (stereo unspecified)	-1	2	-45*	6	-4	11
Cc1cccc(NC(=O)c2ccc3c(=O)n4c(nc3c2)CCCCC4)n1	0	3	-37*	-3	-8	-3
C/C(=N\NC(=O)COc1ccc([N+](=O)[O-])cc1)c1ccco1	0	0	6	0	4	5
Cc1ccccc1CS(=O)(=O)c1cn(CC(=O)N2CCC(C)CC2)c2ccccc12	1	1	-65*	-7	-5	-10
Clc1ccc(CNC2CCCC2)c(Cl)c1	0	2	10	2	5	8
Cc1ccc(Cl)cc1NC(=S)N(CCCN1CCOCC1)Cc1ccco1	0	3	-52*	0	-12	0
O=C(OCc1cc(-c2ccc(Cl)cc2)no1)c1cc(Br)c[nH]1	nt	nt	nt	10	nt	nt
OCCOCCNc1ncnc2c1cnn2-c1ccc(Cl)cc1	0	2	8	-7	2	-4
CCc1ccc(Nc2nc3ccccc3nc2NS(=O)(=O)c2ccccc2)cc1	0	17	-49*	3	-5	-2
CN(c1ccc(OCC(=O)OCC(=O)Nc2ccccc2F)cc1)S(=O)(=O)c1cccs1	3	36*	-40*	-7	-6	10
O=c1cc(CN2CCN(c3ncccn3)CC2)nc2sc(C3CCCCC3)nn12	nt	nt	nt	2	nt	nt
CC(=O)c1ccc(C(=O)Nc2sc3c(c2C(N)=O)CCN(Cc2ccccc2)C3)cc1	13	63*	-8	nt	-8	-3
